Assay results: PubChem BioAssay AID1347140 (National Center for Advancing Translational Sciences (NCATS), 2019)
This is one part of the list. Records with an inconclusive call do not appear. Values without a mark were called inactive. The source made the active and inactive calls. Calls follow the shape of the dose curve; as a rule, active = well fitted inhibition curve with a large enough effect; inconclusive = small, poorly fitted or top-dose-only effect; inactive = no such curve, though single readings can be large or run the other way.

Assay: qHTS of pediatric cancer cell lines to identify multiple opportunities for drug repurposing: Orthogonal 3D viability screen for MG 63 (6-TG R) cells
Conditions: MG-63 (6-TG R) 3D spheroid viability, PI/Hoechst imaging, 72 h; series mostly up to 30.7 µM; activity, negative = reduced viability: at the top concentration
Description: Drug repurposing or repositioning has been offered as a strategy for drug development in oncology programs. This approach has special potential for childhood cancers and other rare or orphan diseases, where the expected return on new drug development has been a disincentive to pharmaceuticals. […] In this project we exploit the poly-pharmacology of drugs to discover new indications via phenotypic screening of a panel of 19 well-characterized cell lines derived from solid tumors seen in children and adolescents. The goal is to identify approved drugs with previously unrecognized anticancer properties that has the potential to reveal new mechanisms and biological processes involved in carcinogenesis or drug resistance. We employed a titration-based paradigm (quantitative high-throughput screening or qHTS), where all compounds were tested at multiple concentrations for their effect on cell viability. Concentration-response curves (CRCs) were derived directly from the primary screen, and both potency and efficacy values were used to identify compounds with robust bioactivity profiles. […] These two assays will be used to validate active compounds and assess the correlation of compound's potency in 2D vs 3D cultures on selected cell lines. Assay Submitter: Nathalia J. Martinez, National Center for Advancing Translational Sciences, National Institutes of Health, Rockville, MD, USA; email: natalia.martinez@nih.gov Shen, M et al. Quantitative high-throughput phenotypic screening of pediatric cancer cell lines identifies multiple opportunities for drug repurposing. Oncotarget 2017 Dec 19;9(4):4758-4772. PMID 29435139.
The cells were obtained from University of North Carolina (UNC), Pediatric Preclinical Testing Program (PPT), and Coriell Institute (CI). qHTS viability in 3D culture: Cells were assayed in phenol red-free growth media at a density of 1,000 cells/well, with the exception of Daoy, and SH-N-SH which were assayed at 1,500 cells/ well. Thirty muL of cells were dispensed into 384-well, ULA, round bottom plates (Corning) using a Multidrop dispenser. […] Spheroid viability was first determined by high-content imaging using Hoechst 33342 and Propidium Iodide (PI, ThermoFisher Scientific), followed by addition of CellTiter-Glo 3D (Promega). […] Plates were incubated for 30 min at RT on a VWR microplate shaker (300 rpm) and analyzed for luminescence intensity using a ViewLux High-throughput CCD imager equipped with clear filters. […] The data were exported to Excel, and the average fluorescent intensities were used to calculate the ratio of PI over Hoechst, which was used to quantify viability. […]

Q: Which “activity, negative = reduced viability” value does the source give for `CC[C@]1(O)C[C@@H]2CN(CCc3c([nH]c4ccccc34)[C@@](C(=O)OC)(c3cc4c(cc3OC)N(C)[C@H]3[C@@](O)(C(=O)OC)[C@H](OC(C)=O)[C@]5(CC)C=CCN6CC[C@]43[C@@H]65)C2)C1` here?
A: 12%

Q: For `COc1c(C)c2c(c(O)c1C/C=C(\C)CCC(=O)O)C(=O)OC2`, which Potency is on record?
A: 909 nM (active)

Q: With `CC[C@H]1CN2CCc3cc(OC)c(OC)cc3[C@@H]2C[C@@H]1C[C@H]1NCCc2cc(OC)c(OC)cc21` as the molecule, how does the Potency read?
A: 810 nM (active)

Q: With `CC(NCc1ccc2c(c1)nc(NC(=O)c1ccc(-c3cn[nH]c3)s1)n2CC(C)(C)O)C(C)(C)C` (centres undefined) as the molecule, how does the Potency read?
A: 722 nM (active)
